Results published in ChEMBL document CHEMBL1961873, “Compounds: GSK PKIS; Assays: Nanosyn kinase panel” (2012).

Key:
[1] = molecular target: Sphingosine kinase 1 (Homo sapiens) (UniProt Q9NYA1); details: at 1 µM;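 further: mean SPHK1 inhibition value reported from the GSK PKIS kinase panel screen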
[2] = molecular target: T1, Sphingosine kinase 2 (Homo sapiens) (UniProt Q9NRA0); details: at 0.1 µM
T1 sequence (whole entry): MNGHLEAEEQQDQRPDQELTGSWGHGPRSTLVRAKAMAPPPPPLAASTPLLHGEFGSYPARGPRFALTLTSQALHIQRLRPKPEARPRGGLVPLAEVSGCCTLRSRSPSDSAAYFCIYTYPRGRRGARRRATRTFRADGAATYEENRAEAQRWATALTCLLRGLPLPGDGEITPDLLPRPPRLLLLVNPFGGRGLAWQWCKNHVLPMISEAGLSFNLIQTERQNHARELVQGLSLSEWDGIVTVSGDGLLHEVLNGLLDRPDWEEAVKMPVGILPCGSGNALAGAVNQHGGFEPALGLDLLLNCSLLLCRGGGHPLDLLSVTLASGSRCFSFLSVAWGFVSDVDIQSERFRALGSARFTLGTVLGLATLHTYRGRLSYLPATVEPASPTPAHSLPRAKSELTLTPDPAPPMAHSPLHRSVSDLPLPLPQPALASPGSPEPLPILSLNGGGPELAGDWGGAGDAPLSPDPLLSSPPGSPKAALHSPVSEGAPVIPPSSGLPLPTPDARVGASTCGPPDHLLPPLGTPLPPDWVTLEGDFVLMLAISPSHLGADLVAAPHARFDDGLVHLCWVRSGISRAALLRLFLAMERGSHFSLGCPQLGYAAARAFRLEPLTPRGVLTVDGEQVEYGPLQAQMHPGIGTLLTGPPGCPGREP

[3] = molecular target: T1, Sphingosine kinase 2 (Homo sapiens); details: at 1 µM
[4] = molecular target: Casein kinase II subunit alpha (Homo sapiens) (UniProt P68400); details: at 0.1 µM
Sequence of Casein kinase II subunit alpha (Homo sapiens) (P68400 whole entry, looked up): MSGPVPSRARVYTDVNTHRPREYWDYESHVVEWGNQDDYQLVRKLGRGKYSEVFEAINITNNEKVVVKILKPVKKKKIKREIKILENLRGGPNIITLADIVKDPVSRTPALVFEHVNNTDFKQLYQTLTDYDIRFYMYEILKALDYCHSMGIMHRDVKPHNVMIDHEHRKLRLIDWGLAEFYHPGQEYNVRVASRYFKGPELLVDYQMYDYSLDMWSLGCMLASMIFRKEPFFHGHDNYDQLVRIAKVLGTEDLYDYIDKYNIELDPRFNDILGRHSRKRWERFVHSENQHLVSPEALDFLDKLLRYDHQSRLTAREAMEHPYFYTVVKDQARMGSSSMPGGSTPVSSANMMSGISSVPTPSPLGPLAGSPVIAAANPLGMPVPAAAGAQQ

[5] = molecular target: Casein kinase II subunit alpha (Homo sapiens) (UniProt P68400); details: at 1 µM
[6] = molecular target: T2, Inhibitor of nuclear factor kappa-B kinase subunit alpha (Homo sapiens) (UniProt O15111); details: at 0.1 µM
T2 sequence (whole entry): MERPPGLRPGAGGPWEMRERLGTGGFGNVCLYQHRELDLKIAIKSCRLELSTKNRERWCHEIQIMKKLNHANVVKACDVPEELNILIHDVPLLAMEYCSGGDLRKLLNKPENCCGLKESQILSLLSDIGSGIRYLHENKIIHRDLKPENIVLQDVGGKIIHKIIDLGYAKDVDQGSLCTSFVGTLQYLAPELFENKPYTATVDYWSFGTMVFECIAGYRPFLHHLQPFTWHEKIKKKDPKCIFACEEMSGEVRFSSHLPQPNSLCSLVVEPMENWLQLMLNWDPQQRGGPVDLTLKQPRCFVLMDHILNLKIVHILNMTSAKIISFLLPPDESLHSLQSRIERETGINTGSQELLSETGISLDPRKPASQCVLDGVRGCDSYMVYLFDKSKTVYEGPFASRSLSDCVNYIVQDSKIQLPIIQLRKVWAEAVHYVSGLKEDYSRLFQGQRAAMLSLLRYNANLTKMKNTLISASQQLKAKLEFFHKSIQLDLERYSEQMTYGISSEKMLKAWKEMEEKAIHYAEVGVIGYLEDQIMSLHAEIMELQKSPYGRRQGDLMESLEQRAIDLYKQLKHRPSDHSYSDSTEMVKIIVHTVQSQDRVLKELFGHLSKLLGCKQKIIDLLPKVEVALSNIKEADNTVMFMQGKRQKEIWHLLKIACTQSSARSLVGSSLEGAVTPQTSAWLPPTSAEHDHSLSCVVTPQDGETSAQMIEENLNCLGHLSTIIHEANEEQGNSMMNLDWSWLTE

[7] = molecular target: T2, Inhibitor of nuclear factor kappa-B kinase subunit alpha (Homo sapiens); details: at 1 µM
[8] = molecular target: T3, Inhibitor of nuclear factor kappa-B kinase subunit beta (Homo sapiens) (UniProt O14920); details: at 0.1 µM
T3 sequence (whole entry): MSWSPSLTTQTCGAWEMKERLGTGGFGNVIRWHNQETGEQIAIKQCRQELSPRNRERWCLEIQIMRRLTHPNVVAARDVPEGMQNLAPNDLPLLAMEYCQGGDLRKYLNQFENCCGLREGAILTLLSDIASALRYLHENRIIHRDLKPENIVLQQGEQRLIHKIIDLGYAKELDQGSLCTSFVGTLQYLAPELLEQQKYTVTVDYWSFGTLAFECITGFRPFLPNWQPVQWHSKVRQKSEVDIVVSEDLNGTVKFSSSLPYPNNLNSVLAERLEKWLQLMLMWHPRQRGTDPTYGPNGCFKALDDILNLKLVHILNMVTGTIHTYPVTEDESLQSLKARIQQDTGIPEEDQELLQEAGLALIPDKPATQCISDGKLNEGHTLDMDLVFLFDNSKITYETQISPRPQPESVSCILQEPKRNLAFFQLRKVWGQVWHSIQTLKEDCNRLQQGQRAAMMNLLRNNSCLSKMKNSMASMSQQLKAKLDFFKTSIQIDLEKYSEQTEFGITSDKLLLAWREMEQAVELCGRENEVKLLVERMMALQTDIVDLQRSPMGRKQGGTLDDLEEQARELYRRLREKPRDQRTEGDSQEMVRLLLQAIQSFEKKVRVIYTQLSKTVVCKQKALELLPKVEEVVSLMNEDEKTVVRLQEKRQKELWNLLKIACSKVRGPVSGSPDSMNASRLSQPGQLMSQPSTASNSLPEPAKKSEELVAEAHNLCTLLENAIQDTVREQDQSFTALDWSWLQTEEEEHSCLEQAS

[9] = molecular target: T3, Inhibitor of nuclear factor kappa-B kinase subunit beta (Homo sapiens); details: at 1 µM
[10] = molecular target: T4, Inhibitor of nuclear factor kappa-B kinase subunit epsilon (Homo sapiens) (UniProt Q14164); details: at 0.1 µM
T4 sequence (whole entry): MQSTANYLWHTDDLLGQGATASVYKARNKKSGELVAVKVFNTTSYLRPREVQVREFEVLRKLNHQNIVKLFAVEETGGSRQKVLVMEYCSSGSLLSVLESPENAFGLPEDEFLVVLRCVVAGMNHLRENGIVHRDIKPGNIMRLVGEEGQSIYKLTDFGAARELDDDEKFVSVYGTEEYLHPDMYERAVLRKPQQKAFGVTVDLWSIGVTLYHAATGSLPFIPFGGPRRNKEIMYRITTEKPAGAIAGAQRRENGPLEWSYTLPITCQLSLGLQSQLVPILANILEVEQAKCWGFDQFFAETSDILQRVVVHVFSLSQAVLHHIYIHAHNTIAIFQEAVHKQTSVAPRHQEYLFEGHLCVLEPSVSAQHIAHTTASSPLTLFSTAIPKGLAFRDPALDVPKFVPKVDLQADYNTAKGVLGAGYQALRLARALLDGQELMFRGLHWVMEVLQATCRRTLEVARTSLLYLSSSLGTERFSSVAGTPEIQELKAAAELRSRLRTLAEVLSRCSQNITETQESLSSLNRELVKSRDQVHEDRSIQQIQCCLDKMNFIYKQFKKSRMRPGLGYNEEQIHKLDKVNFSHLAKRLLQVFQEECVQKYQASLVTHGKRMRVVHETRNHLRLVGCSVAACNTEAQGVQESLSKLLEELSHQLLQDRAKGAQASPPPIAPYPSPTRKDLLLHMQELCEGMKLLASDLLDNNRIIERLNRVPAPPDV

[11] = molecular target: T4, Inhibitor of nuclear factor kappa-B kinase subunit epsilon (Homo sapiens); details: at 1 µM
[12] = molecular target: T5, Serine/threonine-protein kinase Nek1 (Homo sapiens) (UniProt Q96PY6); details: at 0.1 µM
T5 sequence (whole entry): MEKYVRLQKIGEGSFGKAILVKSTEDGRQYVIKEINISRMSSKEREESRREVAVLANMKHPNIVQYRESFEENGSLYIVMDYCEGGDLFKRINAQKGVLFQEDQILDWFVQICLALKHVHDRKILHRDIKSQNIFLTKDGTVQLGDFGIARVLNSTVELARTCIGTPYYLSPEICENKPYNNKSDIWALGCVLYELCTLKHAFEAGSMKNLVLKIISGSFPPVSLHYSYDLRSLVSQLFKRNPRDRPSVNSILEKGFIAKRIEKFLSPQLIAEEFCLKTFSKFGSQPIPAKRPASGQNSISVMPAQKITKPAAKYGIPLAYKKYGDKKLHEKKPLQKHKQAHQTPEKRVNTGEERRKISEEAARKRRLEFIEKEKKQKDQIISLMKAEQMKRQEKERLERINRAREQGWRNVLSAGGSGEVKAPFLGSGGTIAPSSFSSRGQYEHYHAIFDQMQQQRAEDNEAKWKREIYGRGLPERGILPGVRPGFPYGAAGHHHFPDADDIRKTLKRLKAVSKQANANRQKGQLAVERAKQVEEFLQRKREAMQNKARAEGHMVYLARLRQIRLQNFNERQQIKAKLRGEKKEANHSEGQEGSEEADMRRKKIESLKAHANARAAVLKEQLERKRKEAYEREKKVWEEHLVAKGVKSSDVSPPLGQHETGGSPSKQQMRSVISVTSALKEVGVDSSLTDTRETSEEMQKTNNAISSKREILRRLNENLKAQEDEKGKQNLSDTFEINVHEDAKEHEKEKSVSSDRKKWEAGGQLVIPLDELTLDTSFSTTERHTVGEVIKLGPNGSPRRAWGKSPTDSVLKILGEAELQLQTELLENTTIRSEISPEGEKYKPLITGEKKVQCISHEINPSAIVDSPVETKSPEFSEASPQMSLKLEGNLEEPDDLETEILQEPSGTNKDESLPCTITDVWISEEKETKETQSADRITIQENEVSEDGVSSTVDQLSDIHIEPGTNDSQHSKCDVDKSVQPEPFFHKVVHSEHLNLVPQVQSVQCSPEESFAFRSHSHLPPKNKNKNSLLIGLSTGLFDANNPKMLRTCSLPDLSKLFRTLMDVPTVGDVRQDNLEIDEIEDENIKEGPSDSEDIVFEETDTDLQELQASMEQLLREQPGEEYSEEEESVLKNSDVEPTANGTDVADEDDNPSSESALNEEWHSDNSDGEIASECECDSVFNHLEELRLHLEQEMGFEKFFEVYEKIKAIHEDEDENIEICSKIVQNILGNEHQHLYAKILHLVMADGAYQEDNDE

[13] = molecular target: T5, Serine/threonine-protein kinase Nek1 (Homo sapiens); details: at 1 µM
[14] = molecular target: T6, Serine/threonine-protein kinase Nek2 (Homo sapiens) (UniProt P51955); details: at 0.1 µM
T6 sequence (whole entry): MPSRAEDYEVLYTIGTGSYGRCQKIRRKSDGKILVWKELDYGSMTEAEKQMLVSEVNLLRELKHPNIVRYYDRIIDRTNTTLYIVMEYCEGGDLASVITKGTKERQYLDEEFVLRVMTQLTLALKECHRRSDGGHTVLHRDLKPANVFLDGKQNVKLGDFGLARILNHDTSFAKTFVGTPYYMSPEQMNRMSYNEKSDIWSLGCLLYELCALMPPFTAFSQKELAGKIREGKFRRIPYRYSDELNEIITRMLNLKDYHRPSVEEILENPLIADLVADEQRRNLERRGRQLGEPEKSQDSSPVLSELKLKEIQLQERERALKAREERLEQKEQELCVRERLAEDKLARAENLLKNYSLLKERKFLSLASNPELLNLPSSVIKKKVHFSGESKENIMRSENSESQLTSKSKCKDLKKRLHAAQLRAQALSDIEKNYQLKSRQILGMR

[15] = molecular target: T6, Serine/threonine-protein kinase Nek2 (Homo sapiens); details: at 1 µM
[16] = molecular target: Serine/threonine-protein kinase Nek6 (Homo sapiens) (UniProt Q9HC98); details: at 0.1 µM
Sequence of Serine/threonine-protein kinase Nek6 (Homo sapiens) (Q9HC98 whole entry): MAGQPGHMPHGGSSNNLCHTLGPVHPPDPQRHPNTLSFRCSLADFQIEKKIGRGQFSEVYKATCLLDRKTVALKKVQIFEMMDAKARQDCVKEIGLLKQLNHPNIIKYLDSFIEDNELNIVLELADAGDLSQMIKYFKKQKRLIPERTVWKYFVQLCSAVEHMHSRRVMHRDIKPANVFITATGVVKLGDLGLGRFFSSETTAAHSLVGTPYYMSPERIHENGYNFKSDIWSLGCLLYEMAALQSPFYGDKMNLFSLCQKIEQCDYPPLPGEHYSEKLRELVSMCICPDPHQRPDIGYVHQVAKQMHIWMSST

[17] = molecular target: Serine/threonine-protein kinase Nek6 (Homo sapiens) (UniProt Q9HC98); details: at 1 µM
[18] = molecular target: Serine/threonine-protein kinase Nek7 (Homo sapiens) (UniProt Q8TDX7); details: at 0.1 µM
Sequence of Serine/threonine-protein kinase Nek7 (Homo sapiens) (Q8TDX7 whole entry, looked up): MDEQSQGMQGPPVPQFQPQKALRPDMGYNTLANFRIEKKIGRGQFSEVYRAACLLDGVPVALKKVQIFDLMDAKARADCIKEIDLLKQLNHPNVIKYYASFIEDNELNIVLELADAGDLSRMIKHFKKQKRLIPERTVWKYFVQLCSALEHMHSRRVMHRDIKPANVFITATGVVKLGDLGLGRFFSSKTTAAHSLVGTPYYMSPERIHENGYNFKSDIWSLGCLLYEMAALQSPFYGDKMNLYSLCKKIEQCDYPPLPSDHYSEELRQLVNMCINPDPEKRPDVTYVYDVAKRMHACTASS

[19] = molecular target: Serine/threonine-protein kinase Nek7 (Homo sapiens) (UniProt Q8TDX7); details: at 1 µM
[20] = molecular target: T7, Serine/threonine-protein kinase Nek9 (Homo sapiens) (UniProt Q8TD19); details: at 0.1 µM;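 further: reported value is the mean percent inhibition of NEK9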
T7 sequence (whole entry): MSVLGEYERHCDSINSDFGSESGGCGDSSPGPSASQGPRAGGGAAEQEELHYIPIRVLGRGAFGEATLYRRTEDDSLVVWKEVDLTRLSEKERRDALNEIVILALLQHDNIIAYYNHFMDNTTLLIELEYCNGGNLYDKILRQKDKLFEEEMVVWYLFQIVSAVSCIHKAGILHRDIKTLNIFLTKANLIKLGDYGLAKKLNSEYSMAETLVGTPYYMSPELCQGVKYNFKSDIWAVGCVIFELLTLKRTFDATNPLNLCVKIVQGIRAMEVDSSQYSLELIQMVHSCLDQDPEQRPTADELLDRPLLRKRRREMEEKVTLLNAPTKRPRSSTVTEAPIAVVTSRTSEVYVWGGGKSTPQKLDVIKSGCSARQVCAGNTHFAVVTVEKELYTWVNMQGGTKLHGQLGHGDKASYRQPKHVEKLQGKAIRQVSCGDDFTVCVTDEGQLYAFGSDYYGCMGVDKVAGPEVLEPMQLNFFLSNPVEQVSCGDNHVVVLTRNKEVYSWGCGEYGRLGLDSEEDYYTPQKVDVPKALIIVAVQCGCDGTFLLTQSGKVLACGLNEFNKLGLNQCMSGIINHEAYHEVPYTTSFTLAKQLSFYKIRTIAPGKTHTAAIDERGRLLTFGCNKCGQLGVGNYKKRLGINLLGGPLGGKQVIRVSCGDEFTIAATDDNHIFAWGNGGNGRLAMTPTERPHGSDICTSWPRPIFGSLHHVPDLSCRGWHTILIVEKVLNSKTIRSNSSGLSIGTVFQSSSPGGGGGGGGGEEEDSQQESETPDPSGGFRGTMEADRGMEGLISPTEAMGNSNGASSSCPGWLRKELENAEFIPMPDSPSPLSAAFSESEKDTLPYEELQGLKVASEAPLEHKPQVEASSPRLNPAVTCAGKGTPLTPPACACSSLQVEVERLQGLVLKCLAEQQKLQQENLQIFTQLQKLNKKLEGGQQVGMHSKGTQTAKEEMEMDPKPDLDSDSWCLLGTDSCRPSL

Sequence of Sphingosine kinase 1 (Homo sapiens) (Q9NYA1 whole entry): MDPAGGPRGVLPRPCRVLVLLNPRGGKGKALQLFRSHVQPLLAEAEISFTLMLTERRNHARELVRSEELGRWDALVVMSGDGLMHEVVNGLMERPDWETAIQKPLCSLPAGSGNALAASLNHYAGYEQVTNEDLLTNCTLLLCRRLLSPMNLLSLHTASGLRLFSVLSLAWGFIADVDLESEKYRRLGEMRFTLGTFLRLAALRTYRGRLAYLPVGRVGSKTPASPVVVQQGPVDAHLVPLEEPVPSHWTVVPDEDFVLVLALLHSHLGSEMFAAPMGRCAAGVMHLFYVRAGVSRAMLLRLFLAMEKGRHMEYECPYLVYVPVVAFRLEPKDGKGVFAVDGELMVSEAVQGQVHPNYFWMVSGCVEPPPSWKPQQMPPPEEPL

CS(=O)(=O)CCNCc1ccc(-c2ccc3ncnc(Nc4ccc(OCc5cccc(F)c5)c(C(F)(F)F)c4)c3c2)o1
inhibition [1]: -2.4% | inhibition [2]: 0.03% | inhibition [3]: 0.79% | inhibition [4]: 3.22% | inhibition [5]: 5.65% | inhibition [6]: 7.6% | inhibition [7]: 5.45% | inhibition [8]: 5.87% | inhibition [9]: 5.15% | inhibition [10]: 5.42% | inhibition [11]: 2.73% | inhibition [12]: 2.28% | inhibition [13]: 4.09% | inhibition [14]: 4.44% | inhibition [15]: 3.68% | inhibition [16]: 2.48% | inhibition [17]: 3.62% | inhibition [18]: 4.72% | inhibition [19]: 4.32% | inhibition [20]: 7.55%
